Laboratory results taken from PubChem BioAssay AID1645882 (National Center for Advancing Translational Sciences (NCATS), 2021).
Where “and” joins values, the source holds several entries; their conditions need not be identical. Equal entries are not always repeated. Hit rate of the full screen: of about 16,000 compounds, about 120 (0.75%) were called active. Roughly 4% stayed inconclusive and do not appear here. Calls follow the shape of the dose curve; as a rule, active = well fitted inhibition curve with a large enough effect; inconclusive = small, poorly fitted or top-dose-only effect; inactive = no such curve, though single readings can be large or run the other way. For the sample, actives were picked, then their nearest neighbours and some compounds at random.

Molecular target: Rap guanine nucleotide exchange factor 3 (Homo sapiens) (UniProt O95398)
Sequence (O95398 whole entry, looked up): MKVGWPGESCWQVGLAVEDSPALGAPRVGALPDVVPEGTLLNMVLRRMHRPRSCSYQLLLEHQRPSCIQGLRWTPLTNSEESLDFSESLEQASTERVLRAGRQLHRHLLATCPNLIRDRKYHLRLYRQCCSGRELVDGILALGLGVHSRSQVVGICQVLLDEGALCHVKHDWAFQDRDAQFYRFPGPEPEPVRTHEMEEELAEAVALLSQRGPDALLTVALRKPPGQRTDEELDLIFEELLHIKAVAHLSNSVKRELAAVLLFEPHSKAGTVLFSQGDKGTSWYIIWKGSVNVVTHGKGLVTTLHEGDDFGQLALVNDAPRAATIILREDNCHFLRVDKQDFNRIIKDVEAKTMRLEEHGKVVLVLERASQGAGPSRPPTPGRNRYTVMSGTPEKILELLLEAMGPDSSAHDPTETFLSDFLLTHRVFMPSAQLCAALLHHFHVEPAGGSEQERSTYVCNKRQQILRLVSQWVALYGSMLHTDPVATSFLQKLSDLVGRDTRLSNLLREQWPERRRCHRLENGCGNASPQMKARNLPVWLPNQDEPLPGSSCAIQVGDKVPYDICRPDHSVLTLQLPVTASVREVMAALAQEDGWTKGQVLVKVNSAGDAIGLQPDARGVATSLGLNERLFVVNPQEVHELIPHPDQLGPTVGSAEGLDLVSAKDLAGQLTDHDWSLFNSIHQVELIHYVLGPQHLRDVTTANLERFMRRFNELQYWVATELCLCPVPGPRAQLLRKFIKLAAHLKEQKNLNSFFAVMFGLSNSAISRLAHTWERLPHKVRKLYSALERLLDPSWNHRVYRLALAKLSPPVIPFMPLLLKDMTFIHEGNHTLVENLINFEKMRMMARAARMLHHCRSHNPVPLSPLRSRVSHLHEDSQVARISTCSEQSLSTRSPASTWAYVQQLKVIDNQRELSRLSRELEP
Test: Validation qHTS for antagonist of cAMP-regulated guanine nucleotide exchange factor 3 (EPAC1); also: nearly all actives have a fitted effect of over 75% in size
Conditions: EPAC1 Rap1B-BODIPY-GDP exchange, fluorescence; series mostly up to 150 µM; activity change, negative = inhibition: at the top concentration
From the text: Assay Provider (PI): Xiaodong Cheng Ph.D.
The University of Texas Medical Branch, […], TX
In multi-cellular eukaryotic organisms, the effects of cAMP are transduced by two ubiquitously-expressed intracellular cAMP receptors, the classic protein kinase A/cAMP-dependent protein kinase (PKA/cAPK) and the more recently discovered exchange protein directly activated by cAMP/cAMP-regulated guanine nucleotide exchange factor (EPAC/cAMP-GEF). Both PKA and EPAC are ubiquitously expressed in all tissues, and an increase in intracellular cAMP levels will lead to the activation of both PKA and EPAC. Therefore, careful dissections of the individual role and relative contribution of EPAC and PKA within the overall cAMP signaling in various model systems are critical for further elucidating the mechanism of cAMP signaling. To date no EPAC-specific antagonists and agonist, as well as isoform-specific agonists have been reported, and developing EPAC-specific pharmacological probes to determine the physiological functions that EPAC play in the overall cAMP-mediated signaling remains a major challenge within the research field. Furthermore, identified regulators of EPAC may lead to new mechanism-based therapeutic strategies specifically targeting the EPAC / cAMP-signaling components as EPAC has been implicated to play important roles in major human pathological conditions such as diabetes, heart disease, and cancer.
This qHTS will be used to screen the Molecular Libraries Small Molecule Repository (MLSMR) as a concentration-titration series using the NCGC unique quantitative screening (qHTS) platform to find activators for EPAC1. In addition, this assay will also be used as a counterscreen for the EPAC2 qHTS. This fluorescent based assay is developed and validated for EPAC1 that measures exchange using EPAC effector Rap1 complex with BODIPY-GDP, a GDP analog with a tethered fluorophores. Activators are identified by monitoring the change in fluorescence signal as the exchanged free BODIPY-GDP has a reduced fluorescence compared to Rap1-bound BODIPY-GDP. Increase in signal (activation) is the desired outcome for the EPAC1 agonist while no activity in this assay is desired for the EPAC2 agonist counterscreen.
[1] de Rooij, J., Zwartkruis, F. J., Verheijen, M. H., Cool, R. H., Nijman, S. M., Wittinghofer, A., and Bos, J.L. (1998) Nature 396, 474-477.
Briefly, three uL of reagents (100 nM EPAC1, 250 nM RAP1B-BODIPY-GDP, 50 uM GDP) were dispensed into a 1536-well Greiner black solid-bottom medium binding assay plate. Controls and test compounds (23 nL) were transferred to the plate via a Kalypsys pin tool equipped with a 1536-pin array. The plates were centrifuged at 1,000 rpm for 15 seconds followed by 5 minute incubation at room temperature. The assay plates were read at 5 minute intervals for 30 minutes in the ViewLux plate reader using 480nm excitation and 540nm emission filters. The results were normalized to the […] positive control ATA and DMSO.
Potency is read from the fitted curve at half-maximal effect.

Structure (SMILES)	activity change, negative = inhibition	Potency
COc1ccc(-n2c(=O)c(CCc3ccccc3)nc3cnc(N4CCNCC4)nc32)cc1	10.6% (inactive)	–
CC(O)c1nc2ccccc2[nH]1 (centres undefined)	5.07% (inactive)	–
Nc1ncnc2c1nc(Br)n2C1CC(O)C(CO)O1 (centres undefined)	22.2% (inactive)	–
Cc1ccc(C(=O)NCCc2nnc3n2CCN(Cc2cc(C)cc(C)c2)CC3)cc1	-5.23% (inactive)	–
CN(C)c1ccc(/C=C/c2ccnc3c(-c4ccccc4)cccc23)cc1	17.8% (inactive)	–
Cc1cnc(-n2ncc(C(=O)NCCN3CCOCC3)c2C2CC2)nc1-c1cccs1	5.26% (inactive)	–
O=C1C=CC2=C3c4cc(O)c(O)cc4C[C@@]3(O)COC2=C1	-19.9% (inactive)	–
C#CCN(Cc1nc(N2CCOCC2)c2ccc(Cl)cc2n1)Cc1ccco1	–	inactive
C[C@@H]1C(=O)CC2C(C)(C)CCC[C@]2(C)[C@@]1(O)CCc1ccoc1 (some centres undefined)	-5.75% (inactive)	–
COc1ccc(C(=O)CC(=O)c2ccc(C(C)(C)C)cc2)cc1	–	79.4 µM (active)
Cc1cc(-c2ccc(N=Nc3ccc4c(S(=O)(=O)O)cc(S(=O)(=O)O)c(N)c4c3O)c(C)c2)ccc1N=Nc1ccc2c(S(=O)(=O)O)cc(S(=O)(=O)O)c(N)c2c1O	–	20 µM (active) and 50.1 µM (active) and 31.6 µM (active)
Cc1cc2c(cc1C)N[C@]1(C[C@H]3CCCC(=O)N4CC[C@@H](C1)[C@@H]34)C(=NCc1ccccc1)N2	9.18% (inactive)	–
O=C(Nc1ccc(S(=O)(=O)N2CCOCC2)cc1)c1cc(Cl)ccc1NS(=O)(=O)c1ccc(Cl)s1	–	112 µM (active)
O=C(O)c1c2ccccc2cc2ccccc12	–	inactive
FC(F)(F)c1ccccc1-c1cncnc1NCCc1cnc[nH]1	3.78% (inactive)	–
Cc1c(C(=O)N(C)CC2CCCN(C)C2)cnn1-c1nccc(-c2ccco2)n1 (centres undefined)	10.4% (inactive)	–
O=C(Nc1cccc(F)c1)N1CC[C@@]2(CCCN(C(=O)c3ccco3)C2)C1	21% (inactive)	–
O=C(NCc1cccnc1)[C@@H]1CC=C[C@@H]2CCN(Cc3ccc(Cl)c(Cl)c3)C(=O)[C@@H]21	0.262% (inactive)	–
Cc1ccc2c(c1)CN(CCC(=O)NCc1cc(C)n(C)n1)CC(C)O2 (centres undefined)	5.77% (inactive)	–
CO[C@H]1C=CO[C@@]2(C)Oc3c(C)c(O)c4c(O)c(c(/C=N/N5CCN(C)CC5)c(O)c4c3C2=O)NC(=O)/C(C)=C\C=C[C@H](C)[C@H](O)[C@@H](C)[C@@H](O)[C@@H](C)[C@H](OC(C)=O)[C@@H]1C	–	89.1 µM (active)
OC(c1ccc2c(c1)CN(Cc1c[nH]c3ccccc13)CCO2)c1ccccn1 (centres undefined)	–	inactive
Clc1ccc2ncnc(NCc3ccc4c(c3)OCO4)c2c1	14.1% [at 201 µM] (inactive)	–

Structure (SMILES)	activity change, negative = inhibition	Potency
Oc1c(Cl)cc(Cl)c2cccnc12	7.71% (inactive)	–
O=c1c(-c2ccc(O)cc2)coc2cc(O)cc(O)c12	–	inactive
CCOC(=O)/C=C/c1ccc2c(c1)S(=O)(=O)N(C1CCCC1)[C@H]2CC(=O)OCC	-27.3% (inactive)	–
COc1ccc(C2OC3C(CO)OC(n4cnc5c(=O)[nH]c(N)nc54)C3O2)cc1 (centres undefined)	9.03% (inactive)	–
Oc1ccc2c(c1)OC(c1ccc(O)c(O)c1)C(O)C2 (centres undefined)	20.8% (inactive)	–
CCCCCCCCCCCCCCCCC(C(=O)O)C(O)(CC(=O)O)C(=O)O (centres undefined)	–	35.5 µM (active)
Cc1cc(C(C#N)c2ccc(Cl)cc2)c(Cl)cc1NC(=O)c1cc(I)cc(I)c1O (centres undefined)	–	50.1 µM (active)
COc1ccc(N2C(=O)[C@@H]3C[C@H]2CN3Cc2cccn2-c2ccc(Cl)cn2)c(C)c1	12.9% (inactive)	–
CCc1cccc2c(C(O)c3c[nH]c4ccccc34)c[nH]c12 (centres undefined)	-21.8% (inactive)	–
CCN1CCCC1CNC(=O)c1cnn(-c2ncc3c(n2)-c2ccc(OC)cc2CC3)c1C1CC1 (centres undefined)	12.9% (inactive)	–
CC(C)=CCCC1(C)C=Cc2c(O)c3c(c(CC=C(C)C)c2O1)OC12C(=CCCC1C(C)(C)O[C@@]2(C/C=C(\C)C(=O)O)C(=O)O)C3=O (some centres undefined)	–	89.1 µM (active)
Cc1c(C)c2c(c(C)c1O)CCC(C)(COc1ccc(CC3SC(=O)NC3=O)cc1)O2 (centres undefined)	–	100 µM (active)
COc1ccc(-c2nc3cnc(N(C)C)nc3n(C)c2=O)cc1	17% (inactive)	–
COc1cc(=O)n2c(c1C(=O)N(C)Cc1nonc1C)CCN(Cc1ccsc1)CC2	11.6% (inactive)	–
O=C(c1cnsn1)N1CCOc2ccc(CN3CCOCC3)cc2C1	8.76% (inactive)	–
Cc1c(C)c2c(c(C)c1O)CCC(C)(CCCC(C)CCCC(C)CCCC(C)C)O2 (centres undefined)	-7.36% (inactive)	–
COc1ccc(C(=O)N2CCC3(CC2)CN(c2ccccc2)C3)cc1	-2.38% (inactive)	–
CO[C@H]1C=CO[C@@]2(C)Oc3c(C)c(O)c4c(O)c(cc(O)c4c3C2=O)NC(=O)/C(C)=C\C=C/[C@H](C)[C@H](O)[C@@H](C)[C@@H](O)[C@@H](C)[C@H](OC(C)=O)[C@@H]1C	-10.9% (inactive)	–
Cc1cc(N)c2cc(NC(=O)Nc3ccc4nc(C)cc(N)c4c3)ccc2n1	–	28.2 µM (active)
O=C(O)c1cc(O)c2c(c1)[C@H]([C@H]1c3cc(C(=O)O)cc(O)c3C(=O)c3c(O[C@@H]4O[C@H](CO)[C@@H](O)[C@H](O)[C@H]4O)cccc31)c1cccc(O[C@@H]3O[C@H](CO)[C@@H](O)[C@H](O)[C@H]3O)c1C2=O	–	100 µM (active)
O=c1c(O)c(-c2ccccc2)oc2cc(O)cc(O)c12	6.31% (inactive)	–
COc1ccc(C(C)=O)cc1	18.3% (inactive)	–
